Some of the results follow. Inconclusive results are not listed. Active and inactive are the calls of the source. The call rests on the fitted dose curve; in most records, active means well fitted inhibition curve with a large enough effect; inconclusive means small, poorly fitted or top-dose-only effect; inactive means flat fitted curve, though single readings scatter.
molecular target: Flap endonuclease 1 (Homo sapiens) (UniProt P39748); assay: qHTS Assay for the Inhibitors of FEN1: Confirmatory Assay for Cherry-picked Compounds (AID 720498); conditions: FEN1 flap cleavage, TAMRA/BHQ2 fluorogenic DNA substrate; further: nearly all actives have a fitted effect of over 60% in size
Sequence (P39748 whole entry, looked up, the tested form may be a part): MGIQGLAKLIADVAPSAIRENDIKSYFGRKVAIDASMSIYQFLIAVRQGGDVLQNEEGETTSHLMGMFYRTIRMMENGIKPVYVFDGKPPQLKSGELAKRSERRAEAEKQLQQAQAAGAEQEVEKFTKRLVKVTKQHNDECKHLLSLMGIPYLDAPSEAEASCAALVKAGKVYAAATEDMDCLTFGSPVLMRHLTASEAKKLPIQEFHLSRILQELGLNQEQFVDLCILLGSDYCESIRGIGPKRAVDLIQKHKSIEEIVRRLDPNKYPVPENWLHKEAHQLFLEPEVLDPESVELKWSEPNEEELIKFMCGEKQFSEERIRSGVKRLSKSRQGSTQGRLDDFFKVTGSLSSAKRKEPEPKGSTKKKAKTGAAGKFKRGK
Description: The major human flap endonuclease FEN1 is an efficient structure-specific enzyme that recognizes and cleaves a 5'-unannealed DNA flap. It belongs to the RAD2 family nucleases, which are involved in DNA metabolism and are highly conserved in prokaryotes and eukaryotes. FEN1 is a key enzyme in DNA replication, repair and maintenance of genomic stability. 5'-flap removal by FEN1 is critical for Okazaki fragment processing during lagging strand DNA synthesis, long-patch base excision repair (LP BER), and regulating or facilitating recombination events. […] Cells from fen1-/- blastocysts show increased apoptotic cell death after ionizing radiation treatment, and chicken cells lacking the fen1 gene are hypersensitive to DNA alkylating agents, e.g. methylmethane sulfonate (MMS) and N-methyl-N'-nitro-N-nitrosoguanidine (MNNG), as well as hydrogen peroxide. […] Elevation of FEN1 in hormone refractory human prostate cancer cells also correlates with resistant to various anticancer agents including ionizing radiation, doxorubicin, paclitaxel and vinblastine. […] This assay is used to confirm the activity of selected compounds against the human Fen1. Inhibition is the desired outcome for this screen. NIH Chemical Genomics Center [NCGC] NIH Molecular Libraries Probe Centers Network [MLPCN] MLPCN Grant: MH092154 Assay Submitter (PI): David Wilson, National Institute of Aging
Three uL of reagents (buffer in column 3 and 4 as negative control and 10 nM FEN1 in columns 1, 2, and 5-48) were dispensed into 1,536-well black solid-bottomed plate. Compounds (23 nL) were transferred via Kalypsys pin tool equipped with 1536-pin array (10 nL slotted pins, V&P Scientific, San Diego, CA). The plates were then incubated for 15 min at room temperature, and 1 uL substrate (50 nM final concentration) were added to start the reaction read twice at 0 min read and 15 min on ViewLux reader equipped with 525 nm excitation and 598 nm emission filters. Throughout the screen, reagent bottle and all liquid lines were chilled and made light-tight to minimize reagent degradation. FEN1 Substrate. All oligodeoxynucleotides were purchased from Biosearch Technologies, Inc., (Novato, CA). Double-stranded DNA substrate containing double flap strands for fluorogenic assay was prepared from three oligodeoxynucleotides: quencher (5'-TCACCCTCGTACGACTCATCCAAAAAAGC - BHQ2), flap (5'-Tamra-GC AAAAAATTTATTCATCAACTGACATCTCCTAC) and template (5'-GT AGGAGATGTCAGTTGATGAATTGAGTCGTACGAGGGTGA-3') strand by annealing. The 5' end of the downstream flap strand was labeled with 6-carboxytetramethyl rhodamine (6-TAMRA) as the fluorophore donor, whereas the 3' end of the quencher flap strand was labeled with a Black Hole Quencher-2 (BHQ-2) as the matching quencher.
Potency means the concentration at half of the fitted maximal effect.

Potency, active:
O=[N+]([O-])c1ccc(C=Nc2ccc(Cl)cc2Cl)s1 6.75 µM
CCN(CC)c1ccc2cc(C(N)=O)/c(=N\NC(=O)c3ccncc3)oc2c1 33.8 µM
CC(=O)OC1CCC2(C)C(=CCC3C4CC(=O)N(O)C(=O)C4(C)CCC32)C1 (configuration not stated) 23.9 µM
CC(=O)Nc1ccc(Nc2c3ccccc3nc3ccccc23)cc1 30.1 µM
Cc1ccc(C(=O)O)cc1-c1ccc(/C=C2\SC(=O)N(CC(=O)Nc3ccc4c(c3)OCO4)C2=O)o1 19 µM
CCN1CCN(CCCNC(=O)c2ccc3c(c2)sc2nc(-c4ccc(OC)cc4)cn23)CC1 33.8 µM
CCN1CCN(CCNC(=O)c2ccc3c(c2)NC(=O)/C(=C\c2ccc(OC)c(OC)c2)S3)CC1 33.8 µM
O=C(CCNC(=O)c1ccccc1)NN=Cc1ccc(Br)o1 84.9 µM
CCc1ccc2nc3sc(C(=O)Nc4nnc(CC)s4)c(N)c3cc2c1 60.1 µM
O=C(COC(=O)c1ccc([N+](=O)[O-])o1)NC12CC3CC(CC(C3)C1)C2 8.49 µM
CN1CCN(CCCNC(=O)c2ccc(/C=C3\Oc4ccccc4N(Cc4ccc(Cl)cc4)C3=O)cc2)CC1 23.9 µM
COc1cc(NC(=O)COC(=O)c2ccc([N+](=O)[O-])s2)cc(OC)c1OC 6.01 µM
COc1ccc2[nH]c3c(C)c4cc[n+](C)cc4c(C)c3c2c1 1.35 µM
CCOc1cccc2c1N[C@@H](c1ccc(C(=O)O)cc1)[C@H]1CC=C[C@@H]21 47.8 µM
O=C(CSc1nc2ccccc2c(=O)[nH]1)Nc1nc(-c2ccc(Br)cc2)cs1 60.1 µM
O=C(O)C(c1ccccc1)N1C(=O)/C(=C\c2ccc(-c3cccc(Cl)c3)o2)SC1=S (configuration not stated) 75.7 µM
c1ccc2cc3c(NCCN4CCOCC4)ccnc3cc2c1 37.9 µM
C=CC1=C(C(=O)O)N2C(=O)[C@@H](NC(=O)/C(=N/OCC(=O)O)c3csc(N)n3)[C@H]2SC1 33.8 µM
CN(C)CCNC(=O)c1ccc(Cl)c2cc3ccccc3nc12 13.5 µM
COc1nc(N=C(N)N)nc2c(C)cccc12 33.8 µM
COc1ccc(Cc2nnc(NC(=O)Cc3cccs3)s2)cc1 84.9 µM
COCCNC(=O)Nc1ccc2nc(-c3ccco3)c(-c3ccco3)nc2c1 19 µM

— PubChem BioAssay (NCATS)
